Sampled rows, rich in hits. Any-hit rate of the full collection: about 9.4%.
SMN2 splice enh: enhancers of SMN2 splice variant expression; 210,000 compounds, 2.8% hits; HEK293 SMN2-luciferase splicing reporter, luminescence, 30-36 h; Potency, µM (series often up to 46.1 µM), for inactives: at the top dose activity change, positive = activation, usual class: activators; further: % of control where 0% means no effect; nearly all actives have a fitted effect of over 55% in size
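HEK293 cells carry an SMN2 […]–luciferase reporter in which exon 7 inclusion puts luciferase in frame. Cells were plated 10-12 h before compound addition, then incubated 30-36 h at 37C. ONE-Glo luminescence was read; sodium butyrate at 4.5 mM final served as control.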
Rab9 prom act: Rab9 promoter activation; Huh7 Rab9 promoter-luciferase reporter, luminescence, 24 h; Potency, µM (top dose mostly 9.22 µM), without a hit: at the highest dose activation, negative = inhibition, most hits filed as activators; 320,000 compounds, 2.8% hits; AID 485297; further: % of control where 0% means no effect; nearly all actives have a fitted effect of over 60% in size
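Quantitative HTS format; Huh7 Rab9-luciferase reporter cells (1500/well) receive compound 2 h post-plating, incubate 24 h at 37 °C, then get luciferase reagent for 10 min before luminescence reading.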
FLuc modulator: firefly luciferase modulation, counter-screen for miR-21 project; P08659; purified FLuc, Km substrates, luminescence inhibition; Potency, µM (highest dose often 57.5 µM), for inactives: at the top dose activity change, negative = inhibition, usual class: inhibitors; 360,000 compounds, 6.9% hits; AID 588342;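 further: plate controls were vehicle for no effect and reference inhibitor for full effect; nearly all actives have a fitted effect of over 55% in size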
Target sequence (P08659 whole entry, looked up): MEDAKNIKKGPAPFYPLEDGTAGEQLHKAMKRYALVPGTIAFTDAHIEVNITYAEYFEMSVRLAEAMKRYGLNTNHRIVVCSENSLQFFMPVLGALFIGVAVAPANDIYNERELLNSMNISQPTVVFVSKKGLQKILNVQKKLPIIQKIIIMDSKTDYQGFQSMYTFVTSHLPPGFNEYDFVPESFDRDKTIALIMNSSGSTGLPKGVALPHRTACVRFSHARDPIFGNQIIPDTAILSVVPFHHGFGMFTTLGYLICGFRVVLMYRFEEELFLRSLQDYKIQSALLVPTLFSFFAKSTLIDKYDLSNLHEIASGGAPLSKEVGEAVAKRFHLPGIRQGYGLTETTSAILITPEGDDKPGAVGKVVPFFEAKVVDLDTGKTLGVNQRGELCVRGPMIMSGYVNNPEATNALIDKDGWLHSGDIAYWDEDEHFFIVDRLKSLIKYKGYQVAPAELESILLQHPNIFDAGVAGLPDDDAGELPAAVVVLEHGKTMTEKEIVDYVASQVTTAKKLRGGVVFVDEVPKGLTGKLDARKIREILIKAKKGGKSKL
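Purified P. pyralis luciferase (10nM final) with 10uM D-luciferin and 10uM ATP (Km levels) in 50mM Tris acetate pH 7.5, 10mM Mg acetate, 0.01% Tween-20, 0.05% BSA; qHTS 6-point titration, ~60 µM downward; luminescence read.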
ELG1 repair inh: blocks ELG1-dependent DNA repair in HEK293T cells; HEK293T ELG1-luciferase reporter, luminescence, 16 h; DNA damage induced by 5-fluorouridine; Potency, µM (highest dose often 46.1 µM), without a hit: top-dose activity change, negative = inhibition, actives largely listed as inhibitors; 330,000 compounds, 2.3% hits; AID 504467; further: on the % scale 0 is the no-effect control and ±100 the full control effect; nearly all actives have a fitted effect of over 55% in size
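DMSO vehicle served as the neutral condition. Each well held 2,000 cells given 5-fluorouridine plus compound; after 16 hr at 37 °C/5% CO2, ONE-Glo was added and luciferase measured 30 min later.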
ELG1 genotoxic: inducers of genotoxicity in HEK293T ELG1-luciferase cells | 330,000 compounds, 1.3% hits | AID 504466 | Potency, µM (highest dose often 46 µM), for inactives: at the top dose activity change, positive = activation, most hits filed as activators | HEK293T ELG1-luciferase reporter, luminescence, 16 h; further: % of control where 0% means no effect; nearly all actives have a fitted effect of over 60% in size
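HEK293T cells expressing luciferase-tagged ELG1 were exposed to compound or DMSO vehicle for 16 hr at 37 °C and 5% CO2. Luciferase activity was then measured with ONE-Glo after 30 min at room temperature.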
NPC1 prom act: activators of NPC1 promoter; Potency, µM (doses to about 9.22 µM), inactives show top-dose activation, actives largely listed as activators; Huh7 NPC1 promoter luciferase reporter, 24 h; 320,000 compounds, 2.4% hits; AID 485313; further: % of control where 0% means no effect; nearly all actives have a fitted effect of over 60% in size
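Stable NPC1-promoter luciferase Huh7 line; cpd (DMSO) 24 h, 37 °C, 5% CO2; Amplite luciferase reagent 10 min RT; luminescence readout. qHTS format.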
The depositor's hits bear a star; ? = inconclusive; . = no result given; [ ] = another dose, or the depositor's remark. The call rests on the fitted dose curve; in most records, active means well fitted curve in the direction sought with a large enough effect; inconclusive means small, poorly fitted or top-dose-only effect, or another doubt; inactive means no such curve, though single readings can be large; an effect the other way counts as inactive or inconclusive. Potency means the concentration at half of the fitted maximal effect.

SMILES | SMN2 splice enh | Rab9 prom act | FLuc modulator | ELG1 repair inh | ELG1 genotoxic | NPC1 prom act
CCOC(=O)c1ccc(OCC(=O)c2ccc(O)cc2O)cc1 | -1.7% | 22.4% | 6.75µM* | ? | ? | 21.0%
COc1ccccc1NC(=O)CSc1nnc(-c2ccc(C)cc2)o1 | 2.51µM* | 1.26µM* | -10.9% | ? | ? | 1.58µM*
COc1cc(OC)cc(C(=O)NCCn2ccc3ccccc32)c1 | -2.9% | 5.8% | -7.4% | ? | -7.4% | 12.0%
CCc1ccc(S(=O)(=O)Nc2cccc(-c3ccc4nncn4n3)c2)s1 | -30.7% | -3.5% | 0.8% | ? | 10.3% | -12.4%
N#Cc1ccc(CN2CCC3(CC2)CCN(C(=O)c2ccco2)CC3)cc1 | -17.5% | . | . | . | . | .
Cc1ccccc1-n1nc(CO)c(C(=O)NCc2cccnc2)n1 | -9.9% | . | -2.8% | . | . | .
COc1ccc(N2CCN(C(=O)CNC(=O)c3cn(-c4ccccc4OC)c(=O)c4ccccc34)CC2)cc1 | -3.0% | -4.9% | ? | -18.0% | -3.3% | -3.6%
Cc1cccc2cc(CN(Cc3nnnn3Cc3ccco3)C3CCCC3)c3nnnn3c12 | -10.9% | -5.3% | 16.0% | 20.6µM* | -22.9% | 1.5%
CC(=O)Nc1ccc(/C=N/Nc2nc3ccccc3[nH]2)cc1 | -29.5% | ? | 12µM* | ? | -7.9% | ?
Cc1c(C(=O)N2CCCCC2)oc2ccc(Br)cc12 | . | ? | 21.3µM* | ? | ? | ?
CSc1ccccc1C(=O)Nc1ccc2c(c1)OCCO2 | 4.5% | . | ? | . | . | .
Oc1ccc(Nc2nc(-c3ccc4ccccc4c3)cs2)cc1 | 25.1% | ? | 1.07µM* | ? | ? | ?
C/C(=N/O)[C@@H]1C[C@H](CC(=O)O)C1(C)C | -14.3%[9.22 µM] | . | . | . | . | .
CCN(CC)c1nn2c(=O)c(C(=O)NCCc3ccc(C)cc3)cnc2s1 | . | . | 3.4% | . | . | .
CC(=O)c1sc(NC(=O)c2ccccc2)nc1-c1ccccc1 | 12.6µM* | 1µM* | 9.53µM* | ? | ? | 2µM*
CCCC(=O)Nc1ccc(Br)cn1 | 23.1% | 24.1% | -4.4% | 15.5% | -6.5% | 0.4%
COc1cccc(C(=O)COc2ccc(NC(=O)c3cccs3)cc2)c1 | . | -1.2% | 8.49µM* | 14.6µM* | -18.9% | 3.5%
CCOC(=O)C1CCN(C(=O)c2sc3ncnc(N4CCC(C)CC4)c3c2C)CC1 | -24.3% | -5.3% | -2.2% | 23.1µM* | 1.4% | -3.1%
CCCCC(=O)Nc1cc2nn(-c3ccc(OC)cc3)nc2cc1C | ? | 21.1% | ? | ? | ? | ?
CCOC(=O)C1(Cc2ccccc2)CCCN(C2CCN(C(C)=O)CC2)C1 (stereo unspecified) | . | -2.1% | 0.8% | -3.1% | -0.8% | -1.0%
O=C(O)c1cccc(NC(=O)c2ccc(Cl)c(S(=O)(=O)N3CCCCCC3)c2)c1 | 8.91µM* | 0.355µM* | 0.107µM* | ? | 2.31µM* | 0.316µM*
Cc1cc(C=C2C(=O)c3ccccc3C2=O)c(C)n1-c1cccc(C(=O)O)c1 | -25.6% | 2.51µM* | 4.78µM* | ? | 25.6% | 28.9%
O=C(CNC(=O)c1ccco1)NCC(=O)OCc1ccc(Cl)cc1Cl | . | -13.6% | -10.0% | -1.7% | -1.1% | -3.5%
Cc1ccc(C(=O)Sc2cccccc2=O)cc1 | . | -52.2% | 3.01µM* | ? | 6.51µM* | -39.3%
O=C(Nc1ccccc1)Nc1csc2ccccc12 | . | ? | 12µM* | ? | 16.6% | ?
SMILES | SMN2 splice enh | Rab9 prom act | FLuc modulator | ELG1 repair inh | ELG1 genotoxic | NPC1 prom act
COc1ccc(CNC(=O)C2CCN(S(=O)(=O)c3c(C)noc3/C=C/c3ccccc3F)CC2)cc1 | . | . | -12.6% | . | . | .
Cc1ccc2oc(=O)c3cc(C(=O)Nc4ccccc4C(N)=O)sc3c2c1 | 0.9% | . | -3.1% | . | . | .
CCOc1cc(C(=O)NCCc2csc(-c3ccc(C)cc3)n2)cc(OCC)c1OCC | . | . | -14.9% | . | . | .
Cc1nc(NC(=O)c2ccccc2)sc1C | . | 1.78µM* | ? | ? | ? | 1.78µM*
COCCNC(=O)c1ccc2c(c1)NC(=O)C(CS(=O)(=O)Cc1ccc(F)cc1Cl)N2 (stereo unspecified) | . | . | -1.2% | . | . | .
Cc1ccc(Nc2nc(-c3sc(NC(=O)c4ccco4)nc3C)cs2)cc1 | -60.5% | 3.0% | 16.9µM* | 10.3µM* | -2.1% | 7.4%
CC(=O)c1c(C)[nH]c(C(=O)OCc2cccc(C)c2)c1C | . | 19.1% | ? | ? | ? | 26.4%
Cc1ccn2c(=O)nc(SCC(=O)c3ccc(Cl)cc3)nc2c1 | . | 2.0% | -14.0% | ? | ? | -0.4%
CCOC(=O)C1CCN(C(=O)c2sc3nc(C)nc(N4CCC(C)CC4)c3c2C)CC1 | -10.0% | -1.5% | -3.1% | 23.1µM* | -2.1% | -5.1%
